Results reported in PubChem BioAssay (NCATS).
Results filed as inconclusive are left out. Active and inactive are the calls of the source. Unless noted, the call rests on the fitted dose curve; in most records, active means well fitted curve in the direction sought with a large enough effect; inconclusive means small, poorly fitted or top-dose-only effect, or another doubt; inactive means no such curve, though single readings can be large; an effect the other way counts as inactive or inconclusive.

Columns and labels:
[1] = qHTS profiling of the MIPE4 collection as inhibitors of Plasmodium falciparum (DD2) proliferation (AID 743345; call rule not given here); conditions: P. falciparum Dd2 in erythrocytes, SYBR Green DNA, 72 h; at 28.5 µM (top of the series) unless noted
Procedure, shortened: (§1)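 Parasite DNA was quantified by SYBR Green I fluorescence (ex 485, em 535 nm) after overnight lysis in saponin/Triton buffer at room temperature. Cultures at 0.3% parasitemia and 2.5% hematocrit were first exposed to compound for 72 h at 37 C; signals were normalised to artemisinin (0.29 uM) and vehicle wells.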

[2] = qHTS profiling of the MIPE4 collection as inhibitors of Plasmodium falciparum (DD2) proliferation (Rep 2) (AID 743346; call rule not given here); conditions: P. falciparum Dd2 in erythrocytes, SYBR Green DNA, 72 h; at 28.5 µM (top of the series) unless noted
Procedure, shortened: as §1

[3] = High-throughput drug toxicity screening in the BPDCN cell line Gen2.2 (AID 1224824; call rule not given here); conditions: Gen2.2 BPDCN cells; at 45.8 µM (top of the series) unless noted
Procedure, shortened: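 CellTiter-Glo luminescence after 48 h compound exposure of Gen2.2 cells; percent activity set with DMSO as 100% and bortezomib (9.2 uM final) as 0%. Cells seeded at 500 per well, RPMI + 10% FBS, 37 °C.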

[4] = High-throughput drug toxicity screening in the BPDCN cell line Cal-1 (AID 1224825; call rule not given here); conditions: Cal-1 BPDCN cell viability, qHTS; at 45.8 µM (top of the series) unless noted
Procedure, shortened: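 CellTiter-Glo luminescence after 48 h compound exposure; percent activity scaled with DMSO as 100% and bortezomib (9.2 uM final) as 0%. Cal-1 cells seeded at 500/well in RPMI, 10% FBS, no phenol red.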

[5] = qHTS assay for measurement of the activity of small molecule inhibitors on Zika virus induced Caspase-3 activity in human iPSC derived neural progenitor cells (hNPCs) (AID 1224857); further: nearly all actives have a fitted effect of over 65% in size; further: potency means the concentration at half of the fitted maximal effect
Procedure, shortened: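 Zika virus (2 FFU/cell) infection of human iPSC-derived NPCs, 6 h, following 1 h compound preincubation. Read-out: Caspase-Glo 3/7 luminescence.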

[6] = qHTS assay for measurement of the activity of small molecule inhibitors on Zika virus induced Caspase-3 activity in human astrocytoma cells (AID 1224859);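 further: plate controls were ZIKV-infected untreated cells for no effect and uninfected cells for full effect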
Procedure, shortened: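 Caspase activation in ZIKV-infected SNB-19 cells (2 FFU/cell, 6 h) measured by Caspase-Glo 3/7 luminescence after 30 min RT; compound pre-incubated 1 h; normalised to uninfected and infected controls.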

[7] = qHTS profiling of the MIPE4 collection as inhibitors of Plasmodium falciparum (3D7) proliferation (AID 743344; call rule not given here;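 further: scaled between DMSO vehicle wells and 0.29 µM artemisinin as full inhibition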); conditions: P. falciparum 3D7 in erythrocytes, SYBR Green DNA fluorescence, 72 h; at 28.5 µM (top of the series) unless noted
Procedure, shortened: as §1

[8] = qHTS Screen of the MIPE 4.0 Collection Against Ewings Sarcoma (RDES) (AID 1259252); further: nearly all actives have a fitted effect of over 35% in size; further: potency means the concentration at half of the fitted maximal effect
Procedure, shortened: (§2)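 Viability screen: 48 h incubation at 37C, 95% humidity, 5% CO2 with serially titrated compound, followed by CellTiter-Glo readout.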

[9] = qHTS Screen of the MIPE 4.0 Collection Against Ewings Sarcoma (TC71) (AID 1259253); further: potency means the concentration at half of the fitted maximal effect; nearly all actives have a fitted effect of over 40% in size
Procedure, shortened: as §2

[10] = qHTS Screen of the MIPE 4.0 Collection Against Ewings Sarcoma (EW8) (AID 1259255); further: nearly all actives have a fitted effect of over 35% in size; further: potency means the concentration at half of the fitted maximal effect;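 on viability: 100% = DMSO-treated cells and 0% = medium-only wells without cells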
Procedure, shortened: as §2

[11] = qHTS Screen of the MIPE 4.0 Collection Against Ewings Sarcoma (TC32) (AID 1259256); further: nearly all actives have a fitted effect of over 45% in size; further: potency means the concentration at half of the fitted maximal effect
Procedure, shortened: as §2

[12] = qHTS profiling of the MIPE4 collection as inhibitors of Plasmodium falciparum (HB3) proliferation (AID 743347; call rule not given here;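 further: plate controls were DMSO vehicle wells for no effect and artemisinin wells for full effect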); conditions: P. falciparum HB3 in erythrocytes, SYBR Green DNA, 72 h; at 28.5 µM (top of the series) unless noted
Procedure, shortened: as §1

[13] = qHTS profiling for inhibitors of Plasmodium falciparum (HB3) proliferation (AID 743324); conditions: Plasmodium falciparum HB3 blood-stage proliferation; at 28.7 µM (top of the series);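 further: 100% = DMSO vehicle wells and 0% = artemisinin-treated control wells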
Procedure, shortened: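 SYBR Green fluorescence (485 ex/535 em) of lysed cultures, incubated overnight at room temperature in the dark, quantifies parasite DNA. Infected erythrocytes at 0.3% parasitemia and 2.5% hematocrit were exposed 72 h; values normalized to DMSO and 0.29 uM artemisinin controls.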

[14] = Identifying Small Molecule Inhibitors of Pancreatic Cancer Stem Cells (A2780, Spheroid) (AID 1259357); conditions: Potency: A2780 spheroid viability;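 further: potency means the concentration at half of the fitted maximal effect; compound exposure lasted 48 h before the ATP luminescence read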
Procedure, shortened: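 Spheroids grown 14 days in stem cell media on hydrogel-coated nonadherent plates; 2D lines seeded directly. Compounds added after 4 h attachment, 48 h at 37C, 5% CO2; CellTiter-Glo luminescence normalized to DMSO (no inhibition) and no-cell wells (full inhibition).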

[15] = Identifying Small Molecule Inhibitors of Pancreatic Cancer Stem Cells (SN12C, Adherent) (AID 1259358);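 further: potency means the concentration at half of the fitted maximal effect; cell survival measured after 48 h of compound exposure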
Procedure, shortened: (§3)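 Monolayer and spheroid cultures are compared. Spheroids form over 14 days in stem cell medium on hydrogel-coated low-attachment plates, then are exposed to compound for 48 h before CellTiter-Glo luminescence.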

[16] = Identifying Small Molecule Inhibitors of Pancreatic Cancer Stem Cells (Panc1, Spheroid) (AID 1259359); conditions: Panc1 spheroid cancer stem cell viability;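 further: potency means the concentration at half of the fitted maximal effect; compound exposure lasted 48 h before reading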
Procedure, shortened: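 Luminescent ATP readout (CellTiter-Glo) quantifies surviving cells after a 48 h drug incubation. Normalization uses DMSO wells as no inhibition and media-only wells as full inhibition; bortezomib served as positive control.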

[17] = Identifying Small Molecule Inhibitors of Pancreatic Cancer Stem Cells (A278, Adherent) (AID 1259361);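 further: viability read after 48 h compound exposure; nearly all actives have a fitted effect of over 35% in size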
Procedure, shortened: as §3

[18] = Identifying Small Molecule Inhibitors of Pancreatic Cancer Stem Cells (Panc1, Adherent) (AID 1259362); conditions: Potency: viability; further: potency means the concentration at half of the fitted maximal effect
Procedure, shortened: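 Adherent (2D) versus sphere (3D) formats; spheres generated 14 d in SCM beforehand. Compound transferred by pin tool after 4 h, 48 h incubation, CellTiter-Glo endpoint.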

SMILES: COc1ccc2c(Oc3ccc(NC(=O)c4c(C)n(CC(C)(C)O)n(-c5ccccc5)c4=O)cc3F)ccnc2c1
- parasite growth remaining, % of DMSO control (lower = more inhibition) [1]: 60.9%
- parasite growth, % of control (lower = inhibition) [2]: 48.9%
- cell viability, % of control (lower = more cytotoxic) [3]: 16.8%
- viability (% of control) [4]: 13.4%
- Potency [5]: inactive
- Potency [6]: inactive

SMILES: COc1ccc(-c2cc(=O)c3c(O)cc(O)cc3o2)cc1O
- parasite growth, % of DMSO control [7]: 30.9%
- parasite growth remaining, % of DMSO control (lower = more inhibition) [1]: 44.4%
- parasite growth, % of control (lower = inhibition) [2]: 43.3%
- cell viability, % of control (lower = more cytotoxic) [3]: 97.2%
- viability (% of control) [4]: 16.3%
- Potency [5]: 18.7 µM (active)
- Potency [8]: 5.26 µM (active)
- Potency [9]: 9.35 µM (active)
- Potency [10]: 13.2 µM (active)
- Potency [11]: 14.8 µM (active)

SMILES: NC(=O)c1cccc2[nH]c(-c3ccc([C@H]4CCCN4)cc3F)nc12
- parasite growth, % of DMSO control [7]: 5.38%
- parasite growth remaining, % of DMSO control (lower = more inhibition) [1]: 43.5%
- cell viability, % of control (lower = more cytotoxic) [3]: 104%
- viability (% of control) [4]: 19.9%
- Potency [5]: 18.7 µM (active)
- Potency [8]: 7.43 µM (active)
- Potency [9]: 14.8 µM (active)
- Potency [10]: 18.7 µM (active)
- Potency [11]: 11.8 µM (active)

SMILES: O=C1c2ccccc2-[n+]2ccc3c([nH]c4ccccc43)c21
- parasite growth, % of DMSO control [7]: 16.3%
- parasite growth remaining, % of DMSO control (lower = more inhibition) [1]: 7.19%
- parasite growth, % of control (lower = inhibition) [2]: 16.6%
- growth, % of control [12]: 4.72%
- cell viability, % of control (lower = more cytotoxic) [3]: 5.04%
- viability (% of control) [4]: 3.57%
- Potency [5]: 1.05 µM (active)
- Potency [8]: 1.05 µM (active)
- Potency [9]: 0.935 µM (active)
- Potency [10]: 1.18 µM (active)
- Potency [11]: 0.743 µM (active)

SMILES: CCN(CC)CCOc1ccc(C(=C(Cl)c2ccccc2)c2ccccc2)cc1
- parasite growth, % of control (lower = inhibition) [2]: 6.97%
- cell viability, % of control (lower = more cytotoxic) [3]: 136%
- viability (% of control) [4]: 50.6%
- Potency [5]: inactive
- Potency [6]: inactive

SMILES: CCc1ccc(C=C2SC(=S)NC2=O)cc1
- parasite growth, % of DMSO control [7]: 77.1%
- parasite growth remaining, % of DMSO control (lower = more inhibition) [1]: 93.8%
- parasite growth, % of control (lower = inhibition) [2]: 115%
- growth, % of control [12]: 87.9%
- cell viability, % of control (lower = more cytotoxic) [3]: 159%
- viability (% of control) [4]: 83.2%
- Potency [5]: 20.9 µM (active)
- Potency [8]: inactive
- Potency [10]: inactive
- Potency [11]: inactive

SMILES: CCC(CC)[C@H](NC(C)=O)[C@@H]1[C@H](O)[C@@H](C(=O)O)C[C@@H]1N=C(N)N
- growth, % of control [12]: 97.8%
- cell viability, % of control (lower = more cytotoxic) [3]: 81.8%
- viability (% of control) [4]: 105%
- Potency [5]: inactive
- Potency [8]: inactive
- Potency [10]: inactive
- Potency [11]: inactive

SMILES: O=C1C(Cl)=C(NCCN2CCOCC2)C(=O)c2ncccc21
- remaining proliferation (% of control), lower = more inhibition [13]: 26.6%
- parasite growth remaining, % of DMSO control (lower = more inhibition) [1]: 18%
- growth, % of control [12]: 10.3%
- cell viability, % of control (lower = more cytotoxic) [3]: 2.36%
- viability (% of control) [4]: 0.784%
- Potency [5]: 2.35 µM (active)
- Potency [8]: 8.33 µM (active)
- Potency [9]: 6.62 µM (active)
- Potency [10]: 3.72 µM (active)
- Potency [11]: 2.64 µM (active)
- Potency [14]: 9.35 µM (active)
- Potency [15]: 6.62 µM (active)
- Potency [16]: 3.72 µM (active)
- IC50 (viability decrease) [17]: 3.32 µM (active)
- Potency [18]: 1.66 µM (active)

SMILES: COc1ccc(-c2coc3cc(O)ccc3c2=O)cc1
- parasite growth, % of control (lower = inhibition) [2]: 96.3%
- growth, % of control [12]: 92.8%
- cell viability, % of control (lower = more cytotoxic) [3]: 191%
- viability (% of control) [4]: 109%
- Potency [5]: 18.7 µM (active)
- Potency [8]: inactive
- Potency [10]: inactive
- Potency [11]: inactive
